This is an account of results in PubChem BioAssay AID2732 (Emory University Molecular Libraries Screening Center, 2010).

The campaign covered roughly 220,000 compounds. About 8,200 (3.7%) were called active. Shown is part of a subset that was picked to be rich in actives. Values without a mark were called inactive.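 Rule for the calls: active = compounds that reduced the stress-induced luciferase reporter signal by more than about 70% of percent inhibition (limit read from the data); inactive = the rest.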

This assay is described as follows: inhibitors of CHOP promoter induction, primary screen, cell-based, unfolded protein response, luciferase reporter (AID 2732).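 Note: 0% = tunicamycin plus vehicle and 100% = wells without tunicamycin.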 To be noted: CHO-K1 CHOP-promoter luciferase, tunicamycin-induced, 15-18 h; at 10 µM; stronger effect = higher value. For orientation: Reporter assays use an easily measured gene product as a stand-in for the process of interest.
As to `CCCCCCOC(=O)NCC(O)c1ccccc1` (centres undefined), the inhibition (in general, the change of the read-out against control, counted positive when it falls) was 1.35%.

In the case of `CCN(CC)S(=O)(=O)c1ccc(C)c(NC(=O)COc2ccc(Br)cc2Cl)c1`, the inhibition was 88% (active). Under `O=C(Nc1ccc2c(c1)OCCO2)c1ccoc1` stands 0.05%; under `COc1ccc(CN2CCOC2=O)cc1OC`, -5.21%. Regarding `COc1cc(C2CC(=O)c3cnc(NC(C)=O)nc3C2)cc(OC)c1OC` (centres undefined), the inhibition was 30.2%. Under `O=C(Nc1ccc(Cl)cn1)Nc1cccs1` stands 38.9%. On to `CC(C)(C)C(=O)OCc1nc(-c2ccc(O)c(O)c2)cs1`, for which the inhibition was -105%.

Consider `COC(=O)C1=C(N)Oc2cc(C)[nH]c(=O)c2C1c1ccc(Cl)cc1` (centres undefined), for which the inhibition is -8.98%. Under `Cc1ccc(NC(=O)c2c(NC(=O)CCC(=O)O)sc3c2CCCCC3)cc1` stands 5.76%; under `CCSc1nc(C)nc2c1oc1ccccc12`, 97.9% (active); under `O=C(NC(=O)c1cc(OCC(F)(F)F)ccc1OCC(F)(F)F)Nc1ccccc1`, 6.78%. Under `Cc1ccccc1OCC(O)CN1CCN(c2ccccn2)CC1` (centres undefined) stands 15.9%; under `Cc1noc(C)c1S(=O)(=O)N1CCCC(C(=O)Nc2nccs2)C1` (centres undefined), 11.8%; under `NC(=O)c1c(NC(=O)CSc2nc(N)cc(=O)[nH]2)sc2c1CCCC2`, 15.3%.

In the case of `Cc1ccc(Cc2nc(-c3cccc(C)c3)no2)cc1`, the inhibition is 83.2% (active). Under `Cc1ccc(OCC(=O)Nc2ccc(-c3nc4ncccc4o3)cc2)cc1` stands -4.24%.

With `CCOC(=O)c1c(NC(=O)CSc2nnc(CNc3ccc(C)cc3C)o2)sc(C)c1C`, the inhibition is 80.7% (active). As for `Cc1cc(C)c(NC(=O)CN2C(=O)NC(Cc3ccccc3)C2=O)c(C)c1` (centres undefined), the figure is 11.3%; as for `CCc1ccc(Nc2ncc3c(n2)CC(c2ccco2)CC3=O)cc1` (centres undefined), 78.5% (active); as for `CCOc1ccc(C2c3[nH]c4ccccc4c3CCN2Cc2cccn2-c2ncccn2)cc1` (centres undefined), -20%.

Take `CC(C)Cc1ccc(C(C)C(=N)N)cc1` (centres undefined): the inhibition was 4.47%. Under `CC(C)CN(CC(C)C)CC(O)CN(c1ccccc1)S(=O)(=O)c1ccccc1[N+](=O)[O-]` (centres undefined) stands 6.94%; under `FC(F)(F)c1cc(C(F)(F)F)c2ccc(N3CCN(c4ccccc4)CC3)nc2n1`, 96.8% (active); under `CN(c1ccc(OCC(=O)NC2=NCCS2)cc1)S(=O)(=O)c1ccc(F)cc1`, -3.41%. Under `Cc1ccc(S(=O)(=O)N(C)CC(=O)NC2CCCC2)cc1` stands 36.5%; under `Cc1ccc(NS(=O)(=O)c2ccc(N/N=C/c3ccccc3OCC(=O)O)c([N+](=O)[O-])c2)c(C)c1`, -8.85%; under `Cc1nc(-c2ccc(Cl)cc2)sc1C1(C)CC(c2ccccc2F)=NO1` (centres undefined), -3.45%.

As to `Cc1cc2cc3c(cc2nc1SCC(=O)Nc1c(C)cccc1C)CCC3`, the inhibition is 79.2% (active). Take `COc1ccc(/C=C2\SC(=N)N(c3ccc(F)cc3)C2=O)cc1`: the inhibition is 38.3%. With `CCn1c2ccccc2c2cc(NC(=S)N3CCOCC3)ccc21`, the inhibition was 30.3%. As for `COC(=O)c1c(C)oc(C)c1S(=O)(=O)NCc1ccc(Cl)cc1`, the figure is 30.1%; as for `O=[N+]([O-])c1cc(S(=O)(=O)CCCN2CCOCC2)ccc1F`, 97.8% (active). As for `O=C(c1cc(COc2c(F)cccc2F)on1)N1CCSCC1`, the figure is -22.2%. As for `O=c1[nH]c(SCc2cccc(F)c2)nc2ccccc12`, the figure is 8.81%; as for `Cc1ccc(SCCC(=O)Nc2cc(C)on2)cc1`, 20.7%. As to `CNC(=S)NNC(=O)c1oc2nc(-c3ccccc3)cc(-c3ccco3)c2c1N`, the inhibition is -27.7%. As for `Cc1ccc(-c2csc(NC(=O)Cn3[nH]c(=O)c4ccccc4c3=O)n2)cc1`, the figure is 80% (active); as for `Fc1ccccc1/C=N/n1c(-c2cccnc2)n[nH]c1=S`, 6.74%. As for `CSc1nc(-c2ccco2)nn1C(=O)CCc1ccccc1`, the figure is 37.2%; as for `Cc1ccc(C(=O)NC(=S)Nc2ccc3[nH]c(=O)[nH]c3c2)cc1C`, 1.63%. For `CCc1nnc(NC(=O)c2sc3nc(C)cc(COC)c3c2N)s1`, the inhibition was -32%. As for `CCOC(=O)CC1C(=O)NCCN1c1nc2c(C)cccn2c(=O)c1/C=C1\SC(=S)N(C(C)CC)C1=O` (centres undefined), the figure is 5.91%. As for `Cc1ccc(S(=O)(=O)NC(=O)Nc2nc(-c3ccc(F)c(F)c3)cs2)cc1`, the figure is 1.74%; as for `Cc1ccc(-c2cn3cc([N+](=O)[O-])ccc3n2)cc1`, 54.5%; as for `COC(=O)c1cc(S(=O)(=O)N2CCC(C(N)=O)CC2)oc1C`, 4.8%.

With `CCOC(=O)c1ccc2c(c1)nc(C)n2CC`, the inhibition is 3.33%. Under `O=C(NCC1CCCO1)c1ccccc1-c1nc(-c2ccccc2Cl)no1` (centres undefined) stands -0.61%; under `COc1cc(OC)c(OC)cc1/C=N/Nc1ncnc2c1[nH]c1ccc(C)cc12`, -33.8%. Under `COc1cccc(NC(=O)CN2CCN(c3nc(-c4cccc(OC)c4)cs3)CC2)c1` stands 19.3%.

Consider `Cn1c(=N)n(CC(O)c2cccs2)c2ccccc21` (centres undefined), for which the inhibition is 14.4%. Turning to `Cn1cccc1-c1nc2ccccc2n1C`, the inhibition was -2.65%. As for `COc1cc(SC)ccc1C(=O)Nc1cc(C)ccn1`, the figure is 37.2%; as for `CC(C)=CCc1c(O)c(CC=C(C)C)c2occ(-c3ccc(O)cc3)c(=O)c2c1O`, 104% (active); as for `O=C(/C=C/c1ccccc1)N/C(=C/c1ccccc1)C(=O)Nc1ccccc1O`, -0.94%. Under `Cc1cc(C)c(C#N)c(SCC(=O)Nc2ccccc2)n1` stands 41.3%; under `CCOC(=O)COc1nc(C)cc(C(F)(F)F)c1C#N`, 16.9%; under `CC1C(=O)NC(=O)C1c1ccccc1` (centres undefined), 8.56%.

For `Nc1cccc(S(=O)(=O)Nc2ccc(SC(F)F)cc2)c1`, the inhibition is 6.78%. Under `Cc1ccccc1NC(=O)C(C)c1ccc(-c2ccccc2)c(F)c1` (centres undefined) stands 70.4% (active).

On to `CC(C)Cn1c(CN(Cc2ccccc2)Cc2ccccc2)nc2c1c(=O)n(C)c(=O)n2C`, for which the inhibition was 95% (active). As for `CCCc1nc(-c2cc3cc(C)ccc3[nH]c2=O)no1`, the figure is 14.6%.

As for `CCCC(=O)Nc1ccc(C(=O)NCCCn2ccnc2)cc1`, the inhibition was 73.7% (active). Under `CC(C)C(c1nnnn1CCc1ccccc1)N1CCN(C(=O)c2ccco2)CC1` (centres undefined) stands -7.76%. For `Cc1ccc(-c2nc(SCC(=O)Nc3ccccc3OC(F)F)c3c(C)c(C(=O)O)sc3n2)cc1`, the inhibition is 101% (active). Under `CCCc1nc2oc3c(=O)[nH]cnc3c2c2c1COC(C)(C)C2` stands -14.7%; under `O=C1NC[C@@H](Cc2ccc(O)cc2)N(CCc2cccc(F)c2)C1=O`, -6.82%; under `COCCn1c(=NC(=O)c2ccccc2[N+](=O)[O-])sc2cc(S(C)(=O)=O)ccc21`, -7.33%. Under `O=C(Nc1ccc(Cl)cc1)Nc1ccc(Oc2cccnc2)nc1` stands 15.6%; under `O=c1c(-c2ccc(Cl)cc2)[n+]([O-])c2ccccc2n1OCc1nc2ccccc2[nH]1`, 11.1%.

Regarding `CC(=O)Nc1ccc(/C(C)=N/NC(=O)CN(c2ccccc2Br)S(C)(=O)=O)cc1`, the inhibition is 91.8% (active). As for `Nc1nnn(CC(=O)N/N=C/c2ccc(O)cc2)n1`, the figure is -8.23%; as for `Cc1noc(C)c1/C=N/Nc1ccc2ccccc2n1`, 16.5%.

As to `CC(C)(C)c1nc2ccccc2c(=O)n1N1C(=O)c2ccccc2C1=O`, the inhibition is 71.3% (active). Under `COc1cccc(CN(C)CC(=O)Nc2sc3c(c2C#N)CCC3)c1` stands 3.74%. Under `Clc1ccc(CSc2nnc3c(n2)[nH]c2ccccc23)cc1` stands 10.8%; under `O=C(Nc1ccccc1)C1CC(=O)n2c(nc3ccccc32)N1` (centres undefined), 3.28%; under `COc1ccc(OC(C)C(=O)NCCc2nc3ccccc3[nH]2)cc1` (centres undefined), 12.8%.

On to `COc1ccc(-c2csc(Nc3ccccn3)n2)cc1`, for which the inhibition is -4.38%. As for `CCC(C(=O)OCC(=O)Nc1ccc(C(=O)Nc2ccc(OC)cc2)cc1)c1ccccc1` (centres undefined), the figure is 89.3% (active); as for `Cc1ccccc1NC(=O)CN1C(=O)N/C(=C\c2cccn2-c2cccc(C(=O)O)c2)C1=O`, 1.36%. In the case of `CC/C(=N\NC(=S)NC(C)C)c1ccc(OC(F)F)cc1`, the inhibition was 11.9%. As for `CCOC(=O)c1c(C2CC2)csc1NC(=O)CSCc1c(C)noc1C`, the figure is 50.5%.

For the compound `O=c1ccn(Cc2ccccc2Cl)cc1`, the inhibition was 68.6%. Under `Cc1nnc(SC(C(=O)c2ccccc2)c2ccccc2)[nH]c1=O` (centres undefined) stands -8.07%; under `Cc1cc(C)nc(Nc2n[nH]c(-c3ccccc3N)n2)n1`, -32.3%; under `Cc1nn(-c2ccccc2)c(C)c1C(=O)OCC(=O)NC(=O)NC1CCCCC1`, 71.2% (active). As for `COc1ccc(Cn2cccc(NC(=O)Nc3ccc(C#N)cc3)c2=O)cc1`, the figure is 62.7%. As for `S=C(NNC(=S)NC1CC2CCC1C2)NC1CC2C=CC1C2` (centres undefined), the figure is 12.8%; as for `c1ccc(-c2oc3ncnc(N4CCOCC4)c3c2-c2ccccc2)cc1`, 57.6%.

Turning to `CCOC(=O)c1ccc(S(=O)(=O)N(CCO)Cc2cc3cc(OC)c(OC)cc3[nH]c2=O)cc1`, the inhibition is 23.6%. As for `COc1cc(CN(C)Cc2nc3cc(C(F)(F)F)ccc3c(=O)[nH]2)ccc1OC(F)F`, the figure is 34.5%; as for `Cc1nnc(NC(=O)Nc2ccc(Cl)c(Cl)c2)s1`, 86.9% (active); as for `C(=N\Nc1ccc2ccccc2n1)/c1ccc2c(c1)OCO2`, 71% (active). As for `COc1ccc(CC(=O)NC(C)CCc2ccccc2)cc1` (centres undefined), the figure is -12.2%. As for `COc1ccc(CNC(=O)C(Cc2ccccc2)n2cccc2)cc1` (centres undefined), the figure is 9.45%; as for `O=C(O)CC12CC3CC(C1)CC(n1ncc(NCc4ccc(F)cc4)c(Cl)c1=O)(C3)C2`, -5.94%; as for `Cc1ccc2c(c1)C(c1ccccc1)N(C(=O)c1ccc(S(=O)(=O)N3CCOCC3)cc1)CC(=O)N2` (centres undefined), 18%. As to `COc1ccccc1NC(=O)c1cc(Cl)nc2ccccc12`, the inhibition was 11.8%.

Regarding `Nc1ccc(N=Nc2ccccc2Cl)c(N)n1`, the inhibition was -4.49%.
